Reference: PubChem BioAssay AID652010 (The Scripps Research Institute Molecular Screening Center, 2013)
Among all 370,000 compounds or so, about 4,100 (1.1%) were called active. What follows is part of a selection rich in actives, with near analogues and random picks from the rest. Unmarked numbers belong to inactive results.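 How the source made its calls: active means inhibition above the mean over all tested compounds plus 3 SD (cut at about 3.6% in these data); inactive means the rest.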

experiment: relief of DAX-1 repression of SF-1 activity – cell-based, luminescence, SF-1 (NR5A1), full-length DAX-1, primary screen (AID 652010); conditions: HEK293T StAR-luciferase reporter, SF-1/DAX-1 repression relief; at 6.8 µM; active compounds read high;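 further: 0% = DAX-1 cells with DMSO and 100% = cells lacking DAX-1 with DMSO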

Point of comparison: `O=C(NCCc1cccc(F)c1)C1CCCN(c2nc3ccccc3s2)C1` (centres undefined), inhibition 0.01%. Against it:
- Cc1ccccc1Nc1nc(N)nc(COC(=O)CCC(=O)c2ccc(F)cc2)n1 — higher, 1.74%
- Cc1ccccc1Nc1nc(N)nc(CSc2nnc3ccccn23)n1 — higher, 0.79%
- COC(=O)c1cc(NC(=O)c2cc(C(C)(C)C)nn2Cc2cccc(C)c2)ccc1N1CCOCC1 — lower, -0.35%
- O=C(CSc1cccc[n+]1[O-])NCCCc1ccccc1 — lower, -0.54%
- CCN(C(=O)CSc1cccc[n+]1[O-])c1ccccc1 — lower, -1.71%
- CCOC(=O)C1=C(C)NC2=C(C(=O)CC(C)(C)C2)C1c1ccc2c(c1)OCO2 (centres undefined) — lower, -0.98%
- COCCCNC(=O)C[C@H]1C[C@@]2(C(=O)OC)C(=C[C@H](C(C)(C)C)O[C@@H]2C)N(Cc2ccc(Cl)cc2Cl)C1=O — lower, -0.02%
- CC(=O)OC12CCCN(C1)/C(=C/c1ccncc1)C2 (centres undefined) — higher, 0.29%
- COC(=O)[C@H](C(C)C)N(CCc1cn(Cc2ccccc2)nn1)S(=O)(=O)c1ccc(F)cc1Br — lower, -1.05%
- CCCNC(=O)C1CC(=O)N(c2ccc(OCC(=O)Nc3cccc(C)c3C)cc2)C1 (centres undefined) — higher, 0.23%
- CCOc1ccc(N2CC(C(=O)NCc3ccccn3)CC2=O)cc1 (centres undefined) — lower, -0.17%
- O=C(NC1CCc2ccccc21)C12CN(Cc3ccccc3)CC1C(c1cccc([N+](=O)[O-])c1)=NO2 (centres undefined) — lower, -0.99%
- COc1ccc(CN2C(=O)N3Cc4cc(OC)ccc4C3CS2(=O)=O)cc1 (centres undefined) — lower, -0.73%
- O=C(N/N=C/c1ccsc1)c1cc(O)cc(O)c1 — lower, -0.09%
- NN=C(NN=Cc1ccccc1)c1ccccc1 — higher, 0.41%
- Cc1ccc(Cn2cc(CN3[C@@H](CC(C)C)COc4ccc(Cl)cc4S3(=O)=O)nn2)cc1 — higher, 0.88%
- Cc1[nH]nc2c1C(c1ccc(Br)cc1)NC2=O (centres undefined) — lower, -0.04%
- CCCOc1ccc(Oc2c(Cl)cnn(Cc3cccc4ccccc34)c2=O)cc1 — higher, 0.1%
- CN(C)Cc1cn(-c2ccc(-c3noc4c3C(=O)N(CC(=O)N3CCOCC3)CC4)cc2)nn1 — lower, -0.33%
- Cc1nc(N2CCCCC2)sc1C=O — higher, 0.27%
- COc1ccc(-n2c(SCC(=O)Nc3ccc4c(c3)OCCO4)nnc2-c2ccc(Cl)cc2)cc1 — higher, 0.07%
- COc1ccccc1C(=O)NC1CCCCN(C(C)C)C1=O (centres undefined) — lower, -0.1%
- O=C(CSc1nc2c(c(=O)[nH]1)CCCC2)N1CCCCC1 — lower, -0.21%
- COc1cccc(N(C)C(=O)[C@@H](C)[C@@H](O)c2ccc3ccccc3c2)c1 — lower, -0.75%
- COc1ccc(C(C)(O)c2nc(-c3cc(F)cc(F)c3)cs2)cc1 (centres undefined) — lower, -0.31%
- COc1ccc(C2C(C(C)=O)=C(O)C(=O)N2c2nccs2)cc1 (centres undefined) — higher, 0.43%
- Cc1ccc(NS(=O)(=O)c2cc3c(cc2Br)NC(=O)CO3)cc1C — lower, -2.1%
- CN1CCN(S(=O)(=O)c2ccc(NC(=O)C3CCCO3)cc2)CC1 (centres undefined) — lower, -0.58%
- CCOc1cc(/C=N/NC(=O)c2ccc(CSc3nncn3C)cc2)ccc1OCC(=O)N1CCOCC1 — higher, 0.55%
- O=S1(=O)c2ccc(N3CCN(Cc4ccccc4F)CC3)cc2Oc2ccccc2CN1Cc1cn(Cc2ccc(Cl)cc2)nn1 — lower, -0.86%
- O=S(=O)(c1cccs1)N1CCCc2nc(-c3ccc(Br)cc3)ccc21 — higher, 0.56%
- CCCCN1CCN(C(=O)c2ccc3c(c2)NC(=O)C(C)(C)O3)CC1 — higher, 0.65%
- CC(NS(=O)(=O)c1ccc(OCC(=O)N2CCCC2)cc1)c1ccccc1 (centres undefined) — higher, 0.22%
- COc1ccc(N(CC(=O)N2CCCCCC2)S(=O)(=O)c2ccccc2)cc1 — lower, -0.37%
- O=C(CCc1nnc2ccc(NCc3ccco3)nn12)Nc1cc(F)ccc1F — higher, 1.27%
- CCOc1ccccc1NC(=O)CCc1nnc2ccc(NCc3ccco3)nn12 — lower, -0.55%
- O=C(CSc1nnc(-c2ccccc2)n1Cc1ccco1)Nc1ccccc1-c1ccccc1 — lower, -1.32%
- Cc1cccc(NC(=O)C(C)N2C(=O)C3C4CC(C(Br)C4Br)C3C2=O)c1 (centres undefined) — lower, -0.17%
- Nc1nc2cc(Cl)ccc2n1N — higher, 0.18%
- Nc1ccc2c(c1)C(O)c1ccc(Cl)cc1-2 (centres undefined) — higher, 0.66%
- CCOC(=O)N1CCN(C(=O)C[C@H]2C[C@@]3(C(=O)OC)C(=C[C@H](C4CCCC4)O[C@@H]3C)N(Cc3ccccc3)C2=O)CC1 — lower, -0.29%
- CC(C)N1CCCCC(NC(=O)C(C)(C)C)C1=O (centres undefined) — lower, -0.67%
- CC(=O)Nc1cccc(C(=O)OCC(=O)NCc2cc(C)c(O)c(C)c2)c1 — higher, 2.37%
- CC(=O)Nc1cccc(C(=O)OCN2C(=O)c3ccccc3C2=O)c1 — higher, 1.3%
- COC(=O)C1CN(CCc2ccccc2)CCS(=O)(=O)N1Cc1cccc(Cl)c1 (centres undefined) — lower, -1.7%
- O=C1CC[C@@H](COc2ccc3[nH]cc(-c4ccccc4)c3c2-c2ccccc2)N1 — lower, -0.82%
- O=C(NCC(=O)N1CCCCCCC1)c1ccccc1Cl — lower, -0.28%
- O=C(COC(=O)CNC(=O)c1ccccc1F)NCC(F)(F)F — lower, -0.62%
- O=C(C1CCCO1)N(c1ccc(F)cc1)C1C=CS(=O)(=O)C1 (centres undefined) — lower, -0.69%
- C=CC1=CCN(S(=O)(=O)C(C)(C)C)[C@@H]1CCO — lower, -0.3%
- CN(C(=O)COC(=O)c1cc(=O)[nH]c2ccccc12)C1CCCCC1 — higher, 3.03%
- O=C(COC(=O)c1cc(=O)[nH]c2ccccc12)NCc1cccc(Cl)c1 — lower, -1.15%
- COC(=O)[C@@]12CCCCC=C1N(CCc1ccc(Cl)cc1)C(=O)[C@H]2CC(=O)NCc1ccc(OC)c(OC)c1 — lower, -1.83%
- CC(C)(C)OC(=O)NCCc1ccccc1/C=C/S(=O)(=O)NCc1ccc(F)cc1 — lower, -2.47%
- C=CCN(CC=C)C(=O)CN1C(=O)c2ccccc2C1=O — lower, -0.48%
- COc1cc(C(C)=O)ccc1OC(=O)CN1C(=O)c2ccccc2C1=O — lower, -0.4%
- CCn1c(SCC(C)=O)nc2sc3c(c2c1=O)CCCC3 — lower, -0.04%
- Cc1ccc(OCCCC(=O)Nc2ccc3c(c2)OCCO3)cc1 — lower, -0.75%
- O=C(COC(=O)/C=C/c1ccc2c(c1)OCO2)NC1CCS(=O)(=O)C1 (centres undefined) — higher, 0.14%
- COc1ccc(S(=O)(=O)N(C)CC(=O)Nc2ccc3c(c2)OCCO3)cc1OC — higher, 0.16%
- CN(Cc1ccccc1)C(=O)COC(=O)/C=C/c1ccc2c(c1)OCO2 — higher, 0.06%
- C=CCN1C(=O)[C@H](CC(=O)N2CCN(C(=O)OCC)CC2)[C@@]2(C(=O)OCC)CCCC=C12 — lower, -0.21%
- COC(=O)c1ccccc1-n1cc(COC(=O)NCCc2ccccc2)nn1 — lower, -0.35%
- Cc1cc(NS(=O)(=O)c2ccc(NC(=O)CSc3nnc(-c4ccc(C(C)(C)C)cc4)n3Cc3ccco3)cc2)nc(C)n1 — higher, 0.36%
- COC(=O)C1=C(C)N(Cc2ccccc2C(F)(F)F)C(=NCC2CC2)NC1c1cccc(Cl)c1 (centres undefined) — higher, 0.1%
- CC(C)C[C@H]1CN([C@@H](CC(C)C)CN2CCC[C@@H]2CN2C(=O)C(=O)NC[C@@H]2Cc2ccccc2)C(=O)C(=O)N1CCc1ccccc1 — lower, -1.31%
- CN1[C@H](Cc2ccccc2)COc2cccc(N3CCSCC3)c2S1(=O)=O — lower, -1%
- Cc1cccc(C(=O)N2CCN(S(=O)(=O)N3CCCCC3)CC2)c1 — higher, 1.49%
- NC1=NN(c2cccc(C(=O)O)c2)C(=O)C1 — lower, -0.57%
- CCOC(=O)[C@]12CCCC=C1N(CCCOC)C(=O)[C@@H]2CC(=O)N1CCOCC1 — lower, -0.49%
- CCCNC(=O)Nc1ccc2c(c1)C(=O)N(C)[C@H]1CC[C@H](CC(=O)NCC3CCCCC3)O[C@@H]1CO2 — lower, -0.63%
- COC(=O)C(C(=O)OC)c1ccccc1NS(=O)(=O)c1cccc2ccccc12 — higher, 0.06%

With `Cc1ccccc1Nc1nc(N)nc(CSc2ccccc2)n1` the inhibition was 6.39% (active).
In the case of `O=C(CSc1cccc[n+]1[O-])c1ccc(-c2ccccc2)cc1`, the inhibition is reported as 6.13% (active).
For `CCCNC(=O)C1CC(=O)N(c2ccc(OCc3ccccc3)cc2)C1` (centres undefined), the inhibition was 5.35% (active).
For `O=C(NN=Cc1ccccc1)c1ccccc1`, the inhibition was 3.83% (active).
With `Brc1ccc2nc(N3CCCC3)sc2c1` the inhibition was 7.95% (active).
In the case of `COc1ccc(-c2csc(Cc3nc(O)cs3)n2)cc1`, the inhibition is reported as 4.06% (active).
With `CCN(c1ccccc1)S(=O)(=O)c1ccc(OCC(=O)N2CCCC2)cc1` the inhibition was 4.72% (active).
In the case of `CC(=O)c1ccc(NC(=O)CCc2nnc3ccc(NCc4ccco4)nn23)cc1`, the inhibition is reported as 4.34% (active).
With `Nc1ccc2nn(-c3ccc(Cl)cc3)nc2c1` the inhibition was 4.89% (active).
For `CC(=O)Nc1cccc(C(=O)OCC(=O)c2ccc3c(c2)OCO3)c1`, the inhibition was 13.7% (active).
For `O=C(NCC(=O)N1CCCC(C(F)(F)F)C1)c1ccccc1F` (centres undefined), the inhibition was 4.23% (active).
With `CC1CCN(C(=O)COC(=O)c2cc(=O)[nH]c3ccccc23)CC1` the inhibition was 9.38% (active).
With `C=CCn1c(C)cc(C(=O)CN2C(=O)c3ccccc3C2=O)c1C` the inhibition was 3.9% (active).
In the case of `COc1cccc(/C=C/C(=O)Nc2ccc3c(c2)OCCO3)c1`, the inhibition is reported as 5.36% (active).
With `Cc1cccc(NC(=O)/C=C/c2ccc3c(c2)OCO3)n1` the inhibition was 5.26% (active).
With `O=C(O)c1cccc(N=NN2CCCCCC2)c1` the inhibition was 6.35% (active).
